Bioassay records from PubChem BioAssay.
TLR9-MyD88 inh: TLR9-MyD88 interaction inhibition. Q9NR96+Q99836. inhibition, % at 4.98 µM. CHO BLA complementation TLR9-MyD88, CCF4 FRET ratio. AID 504734. hit rate 0.21% among 340,000;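 active = inhibition above the mean over all tested compounds plus 3 SD, cut at about 21% in these data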;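 also: 0% = DMSO only wells and 100% = clavulanate BLA inhibitor control wells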
Beta2AR agonist: activates human beta-2 adrenergic receptor causing internalization; Am2.2-beta2AR cells, FAP receptor internalization, flow cytometry; response, % (no concentration beside the values); hit rate 0.43% among 340,000; AID 504454;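 active = response above a set limit, near 3 SD of response in nonfluorescent compounds, cut at about 42% in these data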
Target sequence (P07550 whole entry, looked up): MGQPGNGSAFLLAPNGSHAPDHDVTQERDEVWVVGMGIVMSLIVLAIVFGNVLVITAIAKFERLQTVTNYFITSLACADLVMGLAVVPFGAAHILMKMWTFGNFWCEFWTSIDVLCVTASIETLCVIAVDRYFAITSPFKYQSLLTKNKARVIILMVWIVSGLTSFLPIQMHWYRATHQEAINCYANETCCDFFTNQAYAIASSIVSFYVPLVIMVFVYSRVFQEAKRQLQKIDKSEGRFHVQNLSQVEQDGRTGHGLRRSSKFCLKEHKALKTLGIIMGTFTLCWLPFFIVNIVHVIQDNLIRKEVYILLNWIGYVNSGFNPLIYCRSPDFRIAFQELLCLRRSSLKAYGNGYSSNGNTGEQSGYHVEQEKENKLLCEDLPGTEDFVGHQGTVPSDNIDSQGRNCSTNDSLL
NTR1 ag: activates human neurotensin receptor 1 | NTR1-U2OS beta-arrestin-GFP spot imaging, agonist mode | activation, % at 20 µM | hit rate 0.17% among 330,000;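 active = activation at or above 40% of the spot to cytoplasm intensity ratio, with at least 20 cells analyzed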;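 also: 0% = DMSO without peptide and 100% = 100 nM NTR1 peptide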
NOD2-RIPK2 inh: NOD2-RIPK2 protein interaction inhibition; O43353; CHO BLA complementation NOD2-RIPK2, CCF4 ratio; inhibition, % at 4.98 µM; hit rate 0.38% among 360,000; AID 624267; in the data active = inhibition above about 21%;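 also: 0% = vehicle only and 100% = reference blocker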
ABHD5 PLIN5 PPI: inhibitors of human ABHD5-perilipin-5 interaction; Split G. princeps luciferase complementation, luminescence, 4 h; inhibition, % at 4 µM; hit rate 0.78% among 360,000; AID 602281; Q00G26+Q8WTS1;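 active = inhibition above the mean inhibition across every tested compound plus 3 SD, cut at about 22% in these data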;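 also: 0% = DMSO only wells and the 100% control is not disclosed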
TLR4-MyD88 BLA: blocks binding of human TLR4 to MyD88; O00206+Q99836; AID 861; inhibition, % at 8.4 µM; HeLa CL3-4 TLR4/MyD88 BLA complementation, FRET ratio; hit rate 0.18% among 200,000; in the data active = inhibition above about 25%;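 also: 0% = vehicle and 100% = reference inhibitor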
ABHD5-PLIN5 conf: confirmation of human ABHD5-PLIN5 interaction inhibitors. shares compounds with ABHD5 PLIN5 PPI. biochemical ABHD5-PLIN5 interaction, luminescence. inhibition, % at 4 µM. hit rate 67% among 2,200; in the data active = inhibition above about 23%;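 also: 0% = DMSO vehicle wells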
HNF4 counter: HNF4 split-luciferase signal hit, counter-screen; shares compounds with ABHD5 PLIN5 PPI; HNF4 dimerization, luminescence, biochemical; inhibition, % at 4 µM; hit rate 77% among 2,200; AID 651674;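 active = mean inhibition across replicate wells exceeding the computed hit threshold, cut at about 13% in these data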;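 also: light from luciferase halves that rejoin when HNF4 fusion proteins dimerize; 0% = DMSO only wells and the 100% control is not given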
* = called active by the depositor; / = not tested or not shown. In the library only some 1.5% were active in any assay of this set; here they are far more common.

SMILES	TLR9-MyD88 inh	Beta2AR agonist	NTR1 ag	NOD2-RIPK2 inh	ABHD5 PLIN5 PPI	TLR4-MyD88 BLA	ABHD5-PLIN5 conf	HNF4 counter
CC1CN(Cc2cc(=O)oc3cc(O)c(Cl)cc23)CC(C)O1 (centres undefined)	-21	5	0	-9	1	/	/	/
O=C(NCc1ccccc1)C(c1ccc(F)cc1)N1CCN(c2ccccc2F)CC1 (centres undefined)	/	/	/	1	0	/	/	/
COc1ccc(C(=O)OCC(=O)c2ccco2)cc1[N+](=O)[O-]	-8	/	/	1	5	/	/	/
O=C(Nc1cccc(Oc2c(F)c(F)c(F)c(F)c2F)c1)N1C[C@@H]2C[C@@H](C1)c1cccc(=O)n1C2	-6	-2	0	-3	4	14	/	/
Cc1ccc(CNC(=O)c2cccc3c2C(=O)c2ccc(N4CCOCC4)cc2S3(=O)=O)cc1	7	-3	3	8	5	/	/	/
CSc1cccc(N=C2C(=O)Nc3ccccc32)c1	6	-2	1	5	-3	/	/	/
COc1ccc(C(C(=O)NCc2ccccc2)n2c(-c3ccccn3)nc3ccccc32)cc1 (centres undefined)	/	/	/	-19	5	/	/	/
O=C1Nc2ccccc2C1=Nc1cccc(Cl)c1	-7	-1	4	4	78*	/	-14	0
Cc1ccc(-n2cc(-c3ccccc3)c3c(N4CCN(C)CC4)ncnc32)cc1	2	0	3	0	24*	-8	11	1
CCOc1ccc(NCc2nc3ccccc3n2CCOc2ccccc2)cc1	2	1	/	-6	25*	-3	8	11
COc1ccc(-c2csc(NC3OC(=O)c4c3ccc(OC)c4OC)n2)cc1OC (centres undefined)	4	9	4	12	34*	/	63*	49*
COC(=O)/C=C1\OCc2cc(OCc3ccccc3)ccc21	/	/	/	-9	3	/	/	/
O=C1Nc2ccccc2/C1=C/c1ccc([N+](=O)[O-])cc1	-13	18	10	-5	19	/	/	/
O=C(Nc1ccc[n+](CC(=O)c2cccc3ccccc23)c1)c1ccccc1	0	28	-2	2	24*	-16	18	7
CC(C)(C)NC(=O)C(c1ccc(C(F)(F)F)cc1)n1c(=O)c(-c2ccco2)nc2ccccc21 (centres undefined)	/	/	/	-10	60*	/	87*	38*
O=C1OC(NC(=O)c2ccccc2)C(n2cc(CO)nn2)=C1Cl (centres undefined)	0	-1	0	-6	64*	-4	90*	103*
O=C(/C=C/c1ccccc1O)c1ccccc1	-2	15	/	-3	29*	/	79*	64*
O=C1c2cccc([N+](=O)[O-])c2C(=O)N1C1CCCCC1	-4	-6	0	0	-2	/	/	/
C[C@H](CO)N1C[C@H](C)[C@@H](CN(C)Cc2ccc(C(=O)O)cc2)Oc2ncc(Br)cc2C1=O	4	/	/	-5	-2	/	/	/
Cc1ccc(-c2nc(C)sc2CC(=O)NCc2ccco2)cc1	-6	5	/	-5	27*	-9	27*	33*
Cc1c([N+](=O)[O-])cc(N2C(=O)C=CC2=O)cc1[N+](=O)[O-]	-11	1	/	-5	0	/	/	/
Cc1nc(Sc2ccccc2)c(C#N)c(C)c1[N+](=O)[O-]	-8	2	3	-9	1	/	/	/
Cc1cnc(CNC(=O)c2csc([C@@H]3O[C@H](CO)[C@H](O)[C@H](O)[C@H]3O)n2)cn1	/	/	/	-8	-7	/	/	/
O=C(/C=C/c1ccco1)c1cccc([N+](=O)[O-])c1	-1	3	/	-1	29*	/	46*	30*
O=C(OC1CC2CC1[C@H]1CCCCN1C2=O)N1CCCCC1 (some centres undefined)	/	/	/	-7	2	/	/	/
